# Laboratory results published in PubChem BioAssay.
# Several values for one entry are separate records, joined by “and”; a condition that tells them apart may be missing. Equal entries are not always repeated. Unmarked numbers belong to inactive results. Activity calls are given as the source filed them. Unless noted, no stated cut-off is given here; in the data, active means inhibition above about 30%; inactive means the rest.
# Tests used:
# [1] = molecular target: Nuclear receptor coactivator 3 (Homo sapiens) (UniProt Q9Y6Q9); assay: NCOA3 GAL4-fusion reporter inhibition – cell-based, luminescence, quadruplicate, confirmation (AID 588792;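 active means mean inhibition over 43.08%, the solvent-only control mean plus 3 SD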;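 further: 0% = DMSO treated cells and 100% = gossypol at 36 µM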); details: HEK293 GAL4-SRC3 luciferase reporter, at 3.6 µM, hits give high values
# Sequence of Nuclear receptor coactivator 3 (Homo sapiens) (Q9Y6Q9 whole entry, looked up, the tested form may be a part): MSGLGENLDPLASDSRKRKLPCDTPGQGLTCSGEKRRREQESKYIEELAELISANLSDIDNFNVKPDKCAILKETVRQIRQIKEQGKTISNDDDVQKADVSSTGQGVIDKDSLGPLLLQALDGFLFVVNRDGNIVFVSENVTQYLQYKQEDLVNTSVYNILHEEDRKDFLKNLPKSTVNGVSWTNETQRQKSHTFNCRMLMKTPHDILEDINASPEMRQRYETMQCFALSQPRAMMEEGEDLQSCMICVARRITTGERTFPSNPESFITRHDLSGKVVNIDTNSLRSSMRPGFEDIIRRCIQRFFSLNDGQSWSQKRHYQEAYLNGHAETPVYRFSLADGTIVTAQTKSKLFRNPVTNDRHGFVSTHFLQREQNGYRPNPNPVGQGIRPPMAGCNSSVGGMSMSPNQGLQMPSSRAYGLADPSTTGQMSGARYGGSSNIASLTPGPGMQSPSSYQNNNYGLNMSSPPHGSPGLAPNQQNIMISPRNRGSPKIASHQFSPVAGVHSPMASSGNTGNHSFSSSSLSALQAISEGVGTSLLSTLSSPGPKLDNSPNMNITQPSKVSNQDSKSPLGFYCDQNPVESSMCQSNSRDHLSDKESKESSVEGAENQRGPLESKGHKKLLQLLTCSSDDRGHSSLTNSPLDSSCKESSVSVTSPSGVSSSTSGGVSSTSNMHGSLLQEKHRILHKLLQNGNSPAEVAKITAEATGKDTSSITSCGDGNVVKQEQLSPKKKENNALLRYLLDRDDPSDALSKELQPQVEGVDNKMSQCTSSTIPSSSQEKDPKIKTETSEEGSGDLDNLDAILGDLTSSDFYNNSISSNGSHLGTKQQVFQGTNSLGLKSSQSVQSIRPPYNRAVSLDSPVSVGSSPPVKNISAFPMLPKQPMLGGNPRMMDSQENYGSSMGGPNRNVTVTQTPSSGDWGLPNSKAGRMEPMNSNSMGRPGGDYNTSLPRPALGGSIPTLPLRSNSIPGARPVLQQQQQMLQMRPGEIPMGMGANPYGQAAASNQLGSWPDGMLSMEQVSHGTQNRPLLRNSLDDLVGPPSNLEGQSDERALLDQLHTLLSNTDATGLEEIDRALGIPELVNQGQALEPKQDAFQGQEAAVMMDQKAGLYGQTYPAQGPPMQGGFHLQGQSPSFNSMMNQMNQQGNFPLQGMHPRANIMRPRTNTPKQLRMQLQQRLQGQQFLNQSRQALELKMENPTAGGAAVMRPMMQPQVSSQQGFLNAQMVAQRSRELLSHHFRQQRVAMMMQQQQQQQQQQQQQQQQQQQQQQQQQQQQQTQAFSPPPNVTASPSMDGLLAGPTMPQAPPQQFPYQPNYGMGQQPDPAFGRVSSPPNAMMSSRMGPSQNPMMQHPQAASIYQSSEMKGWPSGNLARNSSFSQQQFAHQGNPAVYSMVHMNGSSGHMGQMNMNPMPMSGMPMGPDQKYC
# [2] = system: transactivating tegument protein VP16 (Human herpesvirus 1), Gal4-VP16 luciferase reporter; assay: repression of VP16-driven luciferase reporter – cell-based, luminescence, high throughput, counter-screen for SRC3 inhibitor project (AID 588794); details: mammalian cells, at 3.6 µM, hits give high values
# [3] = molecular target: Nuclear receptor coactivator 1 (Homo sapiens) (UniProt Q15788); assay: NCOA1 GAL4-fusion reporter inhibition – cell-based, luminescence, quadruplicate, confirmation (AID 588820;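 active means mean inhibition above 46.68%, the untreated control wells mean plus 3 SD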;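 further: 0% = DMSO wells and 100% = gossypol 36 µM treated wells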); details: HEK293 GAL4-SRC1 luciferase reporter, at 3.6 µM, hits give high values
# Sequence of Nuclear receptor coactivator 1 (Homo sapiens) (Q15788 whole entry, looked up, the tested form may be a part): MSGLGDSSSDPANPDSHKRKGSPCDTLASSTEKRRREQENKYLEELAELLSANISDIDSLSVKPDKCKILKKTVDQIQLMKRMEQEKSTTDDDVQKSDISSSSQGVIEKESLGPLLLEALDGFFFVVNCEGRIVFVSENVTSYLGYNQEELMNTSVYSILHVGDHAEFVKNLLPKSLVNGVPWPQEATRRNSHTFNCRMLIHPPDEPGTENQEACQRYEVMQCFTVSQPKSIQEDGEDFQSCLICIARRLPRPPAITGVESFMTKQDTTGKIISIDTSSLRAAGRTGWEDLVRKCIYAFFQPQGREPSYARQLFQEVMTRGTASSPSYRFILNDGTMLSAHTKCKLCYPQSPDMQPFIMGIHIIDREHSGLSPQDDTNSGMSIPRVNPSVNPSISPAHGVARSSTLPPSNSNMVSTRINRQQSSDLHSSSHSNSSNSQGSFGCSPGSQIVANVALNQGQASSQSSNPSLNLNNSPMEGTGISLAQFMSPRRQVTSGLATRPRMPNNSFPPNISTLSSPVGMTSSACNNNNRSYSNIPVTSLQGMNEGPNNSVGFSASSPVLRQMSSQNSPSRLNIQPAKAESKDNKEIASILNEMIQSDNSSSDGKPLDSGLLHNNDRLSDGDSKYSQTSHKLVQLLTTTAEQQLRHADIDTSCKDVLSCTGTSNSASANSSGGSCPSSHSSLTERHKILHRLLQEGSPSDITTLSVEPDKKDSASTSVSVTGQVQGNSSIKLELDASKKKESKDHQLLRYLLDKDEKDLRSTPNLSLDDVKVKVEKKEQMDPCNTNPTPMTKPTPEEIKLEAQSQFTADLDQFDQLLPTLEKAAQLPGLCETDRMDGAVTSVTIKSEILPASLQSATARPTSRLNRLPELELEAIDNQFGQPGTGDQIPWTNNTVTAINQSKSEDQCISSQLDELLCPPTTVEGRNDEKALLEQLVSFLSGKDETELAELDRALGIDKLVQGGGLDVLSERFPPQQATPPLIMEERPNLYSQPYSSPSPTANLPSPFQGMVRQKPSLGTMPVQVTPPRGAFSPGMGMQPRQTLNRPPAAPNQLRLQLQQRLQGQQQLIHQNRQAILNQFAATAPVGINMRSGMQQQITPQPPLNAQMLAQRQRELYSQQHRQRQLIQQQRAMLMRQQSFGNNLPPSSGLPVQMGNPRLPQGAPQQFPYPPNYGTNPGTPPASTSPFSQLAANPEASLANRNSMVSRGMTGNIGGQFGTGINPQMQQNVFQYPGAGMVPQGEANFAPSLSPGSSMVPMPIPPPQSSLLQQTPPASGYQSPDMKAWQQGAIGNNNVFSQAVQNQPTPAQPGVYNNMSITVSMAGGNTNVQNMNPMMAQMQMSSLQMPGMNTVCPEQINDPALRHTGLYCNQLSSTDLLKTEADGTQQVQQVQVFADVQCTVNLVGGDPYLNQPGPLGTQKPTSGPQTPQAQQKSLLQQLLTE
# [4] = repression of VP16-driven luciferase reporter – cell-based, luminescence, high throughput, counter-screen for SRC1 inhibitor project (AID 588824; in the data active means inhibition above about 25%); details: cell-based VP16 transactivation luciferase luminescence; at 3.6 µM; hits give high values
# [5] = StAR promoter reporter inhibitors, counter-screen for LRH-1 inverse agonist project, cell-based, luminescence, high throughput (AID 651611; in the data active means inhibition above about 28%); details: StAR promoter luciferase reporter counterscreen, at 3.6 µM, hits give high values
# [6] = molecular target: Nuclear receptor subfamily 5 group A member 2 (Homo sapiens) (UniProt O00482); assay: NR5A2 activity suppression in reporter cells – cell-based, luminescence, confirmation (AID 651613; in the data active means inhibition above about 42%;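 further: HEK293T cells co-transfected with LRH-1 and StAR promoter luciferase reporter; 0% = vehicle wells and 100% = parental cells lacking receptor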); details: cell-based LRH-1 luciferase reporter, inverse agonism; at 3.6 µM; hits give high values
# Sequence of Nuclear receptor subfamily 5 group A member 2 (Homo sapiens) (O00482 whole entry, looked up): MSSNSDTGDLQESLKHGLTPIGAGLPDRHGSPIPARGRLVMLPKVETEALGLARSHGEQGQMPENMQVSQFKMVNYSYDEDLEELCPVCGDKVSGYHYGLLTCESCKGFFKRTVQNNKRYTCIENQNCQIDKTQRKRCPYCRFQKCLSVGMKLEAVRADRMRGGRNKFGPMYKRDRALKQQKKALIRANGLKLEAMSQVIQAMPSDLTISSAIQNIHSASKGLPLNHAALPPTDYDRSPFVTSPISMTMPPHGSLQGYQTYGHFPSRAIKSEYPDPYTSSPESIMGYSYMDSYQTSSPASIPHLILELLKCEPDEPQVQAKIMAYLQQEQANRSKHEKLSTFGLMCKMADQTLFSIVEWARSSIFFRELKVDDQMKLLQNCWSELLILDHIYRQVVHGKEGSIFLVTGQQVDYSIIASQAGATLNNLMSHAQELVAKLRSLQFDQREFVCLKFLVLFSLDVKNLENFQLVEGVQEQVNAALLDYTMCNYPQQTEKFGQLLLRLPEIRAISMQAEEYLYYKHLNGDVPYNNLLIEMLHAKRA
# [7] = molecular target: Steroidogenic factor 1 (Homo sapiens) (UniProt Q13285); assay: inverse agonism at SF1 nuclear receptor – cell-based, luminescence, high throughput, counter-screen for LRH-1 inverse agonist project (AID 651614; in the data active means inhibition above about 44%;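 further: cells cotransfected with StAR promoter reporter and SF1 expression vector; 0% = vehicle on cells with receptor and 100% = vehicle on cells lacking receptor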); details: cell-based SF1 luciferase reporter, at 3.6 µM, hits give high values
# Sequence of Steroidogenic factor 1 (Homo sapiens) (Q13285 whole entry, looked up, the tested form may be a part): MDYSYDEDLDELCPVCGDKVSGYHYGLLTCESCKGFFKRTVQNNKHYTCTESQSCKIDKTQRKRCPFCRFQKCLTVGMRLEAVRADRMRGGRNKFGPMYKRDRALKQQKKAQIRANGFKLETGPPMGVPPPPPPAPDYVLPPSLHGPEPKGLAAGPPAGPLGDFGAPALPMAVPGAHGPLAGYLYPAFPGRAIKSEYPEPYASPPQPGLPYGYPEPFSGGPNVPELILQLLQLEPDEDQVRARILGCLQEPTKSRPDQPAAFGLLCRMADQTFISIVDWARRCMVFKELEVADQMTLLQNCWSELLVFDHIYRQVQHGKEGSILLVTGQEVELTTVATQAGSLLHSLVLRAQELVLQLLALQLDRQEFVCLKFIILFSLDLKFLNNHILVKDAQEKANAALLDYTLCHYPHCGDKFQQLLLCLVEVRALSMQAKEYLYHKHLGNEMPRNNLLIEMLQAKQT
# [8] = compounds suppressing VP16-driven luciferase signal – cell-based, luminescence, high throughput, counter-screen for LRH-1 inverse agonist project (AID 651615; in the data active means inhibition above about 33%); details: Gal4-VP16 luciferase reporter cells, at 3.6 µM, hits give high values
smiles,measurement,setting,value
Cc1cccc(C)c1-n1nnnc1C(CCc1ccccc1)N1CCC(n2c(=O)[nH]c3ccccc32)CC1 (configuration not stated),inhibition,[1],40.6%
same,inhibition,[2],49.2% (active)
same,inhibition,[3],20.7%
same,inhibition,[4],51.8% (active)
CSCCC(c1nnnn1Cc1ccccc1)N1CCC(n2c(=O)[nH]c3ccccc32)CC1 (configuration not stated),inhibition,[1],52.8% (active)
same,inhibition,[2],46.3% (active)
same,inhibition,[3],36.4%
same,inhibition,[4],44.5% (active)
Cc1cc(C)n(-c2ccc(NN=C(C#N)C#N)cc2)n1,inhibition,[1],43.3% (active)
same,inhibition,[2],61.8% (active)
CC1=CC2OC3CC4OC(=O)C=CC=CC(=O)OCCC(C)C(O)C(=O)OCC2(CC1O)C4(C)C31CO1 (configuration not stated),inhibition,[1],98% (active)
same,inhibition,[2],96.8% (active)
same,inhibition,[3],96.8% (active)
same,inhibition,[4],95.6% (active)
CC(C)[C@H]1C(=O)O[C@H](C(C)C)C(=O)N(C)[C@@H](C(C)C)C(=O)O[C@H](C(C)C)C(=O)N(C)[C@@H](C(C)C)C(=O)O[C@H](C(C)C)C(=O)N1C,inhibition,[1],75% (active)
same,inhibition,[2],86.1% (active)
same,inhibition,[3],59.5% (active)
same,inhibition,[4],84.9% (active)
COc1cc2c(cc1O)C[C@H]1NCCc3cc4c(c-2c31)OCO4,inhibition,[1],32.3%
same,inhibition,[2],33.2% (active)
same,inhibition,[3],22.1%
same,inhibition,[4],40.2% (active)
Cc1cc2c(C(C)C)c(O)c(O)c(C=O)c2c(O)c1-c1c(C)cc2c(C(C)C)c(O)c(O)c(C=O)c2c1O,inhibition,[1],5.58%
same,inhibition,[2],22.2%
Cc1cccc(C)c1-n1nnnc1C(c1cc2ccccc2o1)N1CCC(n2c(=O)[nH]c3ccccc32)CC1 (configuration not stated),inhibition,[1],23.8%
same,inhibition,[2],41.3% (active)
same,inhibition,[3],7.31%
same,inhibition,[4],25.9% (active)
COC(=O)C1CN(C#N)N(c2ccc(Cl)cc2)C12c1ccccc1-c1ccccc12 (configuration not stated),inhibition,[1],13.6%
same,inhibition,[2],33.5% (active)
CCCCNS(=O)(=O)c1ccc(OCC(=O)N2CCN(Cc3ccc4c(c3)OCO4)CC2)cc1,inhibition,[1],10.7%
same,inhibition,[2],26.6%
CCOc1ccc(-c2c(C)n(-c3ccc(OCC)cc3)c3[n+]2CCCCC3)cc1,inhibition,[1],96.3% (active)
same,inhibition,[2],89% (active)
same,inhibition,[3],74% (active)
same,inhibition,[4],87.2% (active)
CCn1c(O)c(C=NCCN2CCOCC2)c(=O)n(CC)c1=S,inhibition,[1],9.7%
same,inhibition,[2],7.94%
CNC(=O)c1cccn(Cc2cc(C(F)(F)F)cc(C(F)(F)F)c2)c1=O,inhibition,[1],28.4%
same,inhibition,[2],11%
same,inhibition,[3],10.9%
same,inhibition,[4],3.5%
CC/C(=N\Nc1ccccc1)c1c(O)[nH]c(=O)[nH]c1=O,inhibition,[1],14.7%
same,inhibition,[2],20.4%
CC(=NCc1ccc2c(c1)OCO2)c1c(O)n(-c2ccccc2)c(=O)[nH]c1=O,inhibition,[1],-6%
same,inhibition,[2],13.8%
CC1=C(N2CC2)C(=O)C(CO)=C(N2CC2)C1=O,inhibition,[1],96.1% (active)
same,inhibition,[2],91.2% (active)
same,inhibition,[3],86.1% (active)
same,inhibition,[4],93% (active)
O=c1[nH]c2ccccc2n1C1CCN(C(c2cc3ccccc3o2)c2nnnn2Cc2ccccc2)CC1 (configuration not stated),inhibition,[1],59.9% (active)
same,inhibition,[2],9.7%
same,inhibition,[3],-16%
same,inhibition,[4],11.7%
C/C(=N\Nc1ccccc1)c1c(O)[nH]c(=O)[nH]c1=O,inhibition,[1],0.35%
same,inhibition,[2],17.7%
same,inhibition,[3],-2.36%
same,inhibition,[4],13.6%
O=c1[nH]c2ccccc2n1C1CCN(C(CCc2ccccc2)c2nnnn2C2CCCCC2)CC1 (configuration not stated),inhibition,[1],11.8%
same,inhibition,[2],12.5%
same,inhibition,[3],2.31%
same,inhibition,[4],-5.85%
COc1cccc(C(c2nnnn2-c2ccc3c(c2)OCCO3)N2CCC(n3c(=O)[nH]c4ccccc43)CC2)c1OC (configuration not stated),inhibition,[1],26.6%
same,inhibition,[2],35.9% (active)
same,inhibition,[3],-22.4%
same,inhibition,[4],24.7%
CN(C)c1ccc(/C=C/c2cc[n+](C)c3ccccc23)cc1,inhibition,[1],55.9% (active) and 45.3% (active)
same,inhibition,[2],74% (active) and 71.3% (active)
same,inhibition,[3],40.2% and 45.5%
same,inhibition,[4],77.9% (active) and 78.6% (active)
same,inhibition,[5],72.7% (active) and 74.2% (active)
same,inhibition,[6],102% (active) and 107% (active)
same,inhibition,[7],86.9% (active) and 89.7% (active)
same,inhibition,[8],82% (active) and 84% (active)
O=c1[nH]c2ccccc2n1C1CCN(C(c2nnnn2-c2ccc3c(c2)OCCO3)C2CC2)CC1 (configuration not stated),inhibition,[1],25.1%
same,inhibition,[2],23.5%
same,inhibition,[3],-8.7%
same,inhibition,[4],22%
O=c1[nH]c2ccccc2n1C1CCN(C(c2cccs2)c2nnnn2Cc2ccccc2)CC1 (configuration not stated),inhibition,[1],32.3%
same,inhibition,[2],36.7% (active)
same,inhibition,[3],0.46%
same,inhibition,[4],32.5% (active)
